A number with no mark means an inactive call. Records with an inconclusive call do not appear. Entries that show only a call come without a potency. The source made the active and inactive calls. Calls come from the whole dose curve; as a rule, active = well fitted curve in the direction sought with a large enough effect in the repeat runs; inconclusive = weak or mixed curves; inactive = no such curve, though single readings can be large; an effect the other way counts as inactive or inconclusive.
Columns and labels:
[1] = A CellTox Green Cytotoxicity Assay to monitor cytotoxicity in HEK293 cells - 40 hour (AID 1224871); note: nearly all actives have a fitted effect of over 45% in size
Summary of the method: (§1)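 Cells (HEK293, 600/well) and dye reagent are dispensed together. After 5 h at 37 C, 23 nL compound is pinned in. Plates stay at 37 C for 40 h with fluorescence read at 0h, 8h, 16h, 24h, 32h and 40h.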

[2] = qHTS RealTime-Glo MT Cell Viability Assay in HepG2 cells - 8 hour (AID 1224873); note: nearly all actives have a fitted effect of over 55% in size
Summary of the method: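 Real-time viability: cells seeded at 600 per well together with NanoLuc and cell-permeant prosubstrate, compounds added after 5 h incubation. Luminescence tracked at 0, 8, 16, 24, 32 and 40 h of exposure.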

[3] = A CellTox Green Cytotoxicity Assay to monitor cytotoxicity in HEK293 cells - 24 hour (AID 1224875); note: series mostly up to about 77 µM; nearly all actives have a fitted effect of over 45% in size
Summary of the method: as §1

[4] = A CellTox Green Cytotoxicity Assay to monitor cytotoxicity in HepG2 cells - 16 hour (AID 1224876); note: nearly all actives have a fitted effect of over 45% in size
Summary of the method: (§2)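 Cells and non-lytic dye reagent are dispensed together (600 HepG2 cells/well) and incubated 5 h before DMSO compound transfer. Kinetic fluorescence is then recorded in the same wells during 40 h at 37 C.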

[5] = qHTS RealTime-Glo MT Cell Viability Assay in HepG2 cells - 32 hour (AID 1224877); note: nearly all actives have a fitted effect of over 55% in size
Summary of the method: (§3)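 HepG2 cells were seeded at 600 cells/well together with NanoLuc luciferase and a cell-permeant prosubstrate, preincubated 5 h at 37 C/5% CO2, then pin-dosed with compounds in DMSO. Nonlytic luminescence from viable cells was read at each time point.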

[6] = A CellTox Green Cytotoxicity Assay to monitor cytotoxicity in HepG2 cells - 24 hour (AID 1224878); note: nearly all actives have a fitted effect of over 45% in size
Summary of the method: as §2

[7] = A CellTox Green Cytotoxicity Assay to monitor cytotoxicity in HepG2 cells - 40 hour (AID 1224879); note: nearly all actives have a fitted effect of over 40% in size; note: potency is the fitted concentration of half-maximal effect
Summary of the method: as §2

[8] = qHTS RealTime-Glo MT Cell Viability Assay in HEK293 cells - 0 hour (AID 1224880)
Summary of the method: (§4)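 Real-time viability in HEK293: signal arises when living cells convert a prosubstrate for NanoLuc in the medium, so luminescence tracks viable cell number. Compound (23 nL, DMSO) added 5 h post-seeding; kinetic reads at 0–40 h, 37 C.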

[9] = A CellTox Green Cytotoxicity Assay to monitor cytotoxicity in HEK293 cells - 32 hour (AID 1224881); note: nearly all actives have a fitted effect of over 40% in size
Summary of the method: as §1

[10] = A CellTox Green Cytotoxicity Assay to monitor cytotoxicity in HepG2 cells - 0 hour (AID 1224882); note: nearly all actives have a fitted effect of over 35% in size
Summary of the method: as §2

[11] = A CellTox Green Cytotoxicity Assay to monitor cytotoxicity in HepG2 cells - 32 hour (AID 1224883); note: nearly all actives have a fitted effect of over 50% in size
Summary of the method: as §2

[12] = A CellTox Green Cytotoxicity Assay to monitor cytotoxicity in HEK293 cells - 8 hour (AID 1224884); note: nearly all actives have a fitted effect of over 35% in size
Summary of the method: as §1

[13] = qHTS RealTime-Glo MT Cell Viability Assay in HepG2 cells - 16 hour (AID 1224885); note: nearly all actives have a fitted effect of over 50% in size
Summary of the method: as §3

[14] = qHTS RealTime-Glo MT Cell Viability Assay in HEK293 cells - 24 hour (AID 1224886); note: top concentration of the series differs between compounds; nearly all actives have a fitted effect of over 50% in size
Summary of the method: (§5)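 HEK293 cells were seeded at 600 cells/well together with NanoLuc luciferase and cell-permeant prosubstrate, preincubated 5 h at 37 C/5% CO2, then given compound in DMSO by pintool. Luminescence from viable-cell prosubstrate reduction was read repeatedly over 40 h.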

[15] = A CellTox Green Cytotoxicity Assay to monitor cytotoxicity in HEK293 cells - 16 hour (AID 1224888); note: nearly all actives have a fitted effect of over 35% in size
Summary of the method: as §1

[16] = qHTS RealTime-Glo MT Cell Viability Assay in HepG2 cells - 0 hour (AID 1224889); note: nearly all actives have a fitted effect of over 50% in size
Summary of the method: as §3

[17] = qHTS RealTime-Glo MT Cell Viability Assay in HEK293 cells - 16 hour (AID 1224872)
Summary of the method: as §5

[18] = qHTS RealTime-Glo MT Cell Viability Assay in HEK293 cells - 8 hour (AID 1224887)
Summary of the method: as §4

[19] = qHTS RealTime-Glo MT Cell Viability Assay in HEK293 cells - 40 hour (AID 1224874); details: RealTime-Glo luminescence; max response: active compounds read low; note: nearly all actives have a fitted effect of over 50% in size
Summary of the method: as §4

Compound	Potency [1]	outcome [2]	Potency [3]	Potency [4]	Potency [5]	Potency [6]	Potency [7]	outcome [8]	Potency [9]	Potency [10]	Potency [11]	Potency [12]	outcome [13]	Potency [14]	Potency [15]	Potency [16]	Potency [17]	Potency [18]	max response [19] [%]
CC1(O)CSC(C)(O)CS1 (stereo not drawn)	inactive	inactive	inactive	inactive	inactive	inactive	inactive	inactive	inactive	inactive	inactive	inactive	inactive	inactive	inactive	inactive	–	–	–
CN1CCN(c2c(F)cc3c(=O)c(C(=O)O)cn4c3c2SCC4)CC1	inactive	inactive	inactive	inactive	inactive	–	–	inactive	inactive	inactive	inactive	inactive	inactive	inactive	inactive	inactive	inactive	inactive	–
NNS(=O)(=O)c1ccc(Oc2ccc(S(=O)(=O)NN)cc2)cc1	inactive	inactive	inactive	inactive	inactive	inactive	inactive	inactive	inactive	inactive	inactive	inactive	inactive	inactive	inactive	inactive	–	inactive	0.181
CN(C)CC[C@@H](c1ccc(Cl)cc1)c1ccccn1	inactive	inactive	inactive	inactive	inactive	–	–	inactive	inactive	inactive	inactive	inactive	inactive	inactive	inactive	inactive	inactive	inactive	-0.584
CCN(CC)CCOc1ccc(Cc2ccccc2)cc1	inactive	inactive	inactive	–	inactive	–	26.8 µM (active)	inactive	inactive	inactive	–	inactive	inactive	–	inactive	inactive	inactive	inactive	–
CC(CNC1CCCCC1)OC(=O)c1ccccc1 (stereo not drawn)	inactive	inactive	inactive	inactive	inactive	inactive	inactive	inactive	inactive	inactive	inactive	inactive	inactive	inactive	inactive	inactive	inactive	inactive	-9.26
CCC(=O)O[C@]1(C(=O)SCF)[C@H](C)C[C@H]2[C@@H]3C[C@H](F)C4=CC(=O)C=C[C@]4(C)[C@@]3(F)[C@@H](O)C[C@@]21C	–	inactive	inactive	inactive	inactive	inactive	–	inactive	inactive	inactive	–	inactive	inactive	inactive	inactive	inactive	–	inactive	–
COC(=O)N[C@H](C(=O)N[C@@H](Cc1ccccc1)[C@@H](O)CN(Cc1ccc(-c2ccccn2)cc1)NC(=O)[C@@H](NC(=O)OC)C(C)(C)C)C(C)(C)C	–	–	inactive	–	inactive	–	–	inactive	inactive	–	–	inactive	inactive	inactive	inactive	–	inactive	inactive	-6.22
CC(C)CCCCCCc1ccc(OCCOCCO)cc1	inactive	inactive	inactive	inactive	inactive	inactive	–	inactive	inactive	inactive	–	inactive	inactive	inactive	inactive	inactive	inactive	inactive	2.16
CC(C)NCC(O)COc1ccc(CCOCC2CC2)cc1 (stereo not drawn)	inactive	inactive	inactive	inactive	inactive	inactive	–	inactive	inactive	inactive	inactive	inactive	inactive	–	inactive	inactive	inactive	inactive	-6.16
CC(C)CC(=O)OCc1ccccc1	inactive	inactive	inactive	inactive	inactive	inactive	inactive	inactive	inactive	inactive	inactive	inactive	inactive	–	–	inactive	–	inactive	3.51
Nc1ccc2ccccc2c1S(=O)(=O)O	–	inactive	inactive	inactive	inactive	inactive	inactive	inactive	inactive	inactive	inactive	inactive	inactive	inactive	–	inactive	inactive	inactive	-4.03
CCOC(=O)c1cc(=O)c2c(OCC(COc3cccc4oc(C(=O)OCC)cc(=O)c34)OC(=O)[C@@H](N)CCCCN)cccc2o1	inactive	inactive	inactive	inactive	inactive	inactive	–	inactive	inactive	inactive	inactive	inactive	inactive	inactive	inactive	inactive	inactive	inactive	3.47
CC(C)(C)C1CCCCC1=O (stereo not drawn)	inactive	inactive	inactive	inactive	inactive	inactive	inactive	inactive	inactive	inactive	inactive	inactive	inactive	inactive	inactive	inactive	–	inactive	10.3
CCC(=O)Nc1ccc(O)cc1	inactive	inactive	inactive	inactive	inactive	inactive	–	inactive	inactive	inactive	inactive	inactive	inactive	inactive	inactive	inactive	inactive	inactive	2.18
CC(C)C(=O)OC/C=C/c1ccccc1	inactive	inactive	inactive	inactive	inactive	–	inactive	inactive	inactive	inactive	inactive	inactive	inactive	inactive	–	inactive	inactive	inactive	-2.31

— PubChem BioAssay (Tox21)
